Reference: PubChem BioAssay (Tox21)
Where “and” joins values, the source holds several entries; their conditions need not be identical. Equal values may be shown once. Records with an inconclusive call do not appear. Values without a mark were called inactive. Calls of active or inactive are those of the source. The call rests on the fitted dose curve; in most records, active means well fitted activation curve with a large enough effect in the repeat runs; inconclusive means weak or mixed curves; inactive means no such curve, though single readings can be large or run the other way.

These compounds were tested against Nuclear receptor subfamily 1 group I member 2 (Rattus norvegicus) (UniProt Q9R1A7) (assay: Rat pregnane X receptor (rPXR) activation by small molecules, qHTS assay (AID 1346983; further: nearly all actives have a fitted effect of over 20% in size)). Conditions: rPXR luciferase reporter cells, One-Glo luminescence, 24 h; max activation: stronger effect = higher value.
Text: National Center for Advancing Translational Sciences [NCATS] NIH Chemical Genomics Center [NCGC] U.S. Environmental Protection Agency [EPA] National Institutes of Environmental Health Sciences [NIEHS] National Toxicology Program [NTP] Assay overview: The Pregnane X receptor (PXR), a ligand activated nuclear receptor plays a critical role in the regulation of genes involved in drug metabolism and transporters. PXR binds xenobiotics and when compounds interact with PXR produces enhanced expression of CYP3A genes. In humans PXR activation and CYP3A4 induction can be problematic due to their interactions with co-medicated drugs and decrease their efficacy or increase their own metabolism. However, there are known species-specific differences with regard to PXR activation that should be taken into account when animal PXR data are extrapolated to humans. A cell based rat PXR (rPXR) assay (developed by Puracyp, Inc., CA) was used to assess the activation of rPXR.
Assay Protocol Summary: rPXR cells were dispensed at 2,000 per well in 5uL of assay medium into white, solid-bottom 1536-well plates using a Multidrop Combi dispenser (Thermo Scientific). The assay plates were incubated at 37 C for 5hr before transferring 23 nL of test compounds dissolved in DMSO and positive control via Pintool station (Wako). The assay plates were incubated at 37 C for 24 hr. Then 5ul One-Glo assay reagent (Promega) was added to each plate by a Flying Reagent Dispenser (FRD, Aurora Discovery) and following 30 min incubation at room temperature, luciferase activity was quantified on a ViewLux plate reader (Perkin Elmer).
On the % scale 0 is the no-effect control and ±100 the full control effect; potency means the concentration at half of the fitted maximal effect.

Sequence of Nuclear receptor subfamily 1 group I member 2 (Rattus norvegicus) (Q9R1A7 whole entry, looked up): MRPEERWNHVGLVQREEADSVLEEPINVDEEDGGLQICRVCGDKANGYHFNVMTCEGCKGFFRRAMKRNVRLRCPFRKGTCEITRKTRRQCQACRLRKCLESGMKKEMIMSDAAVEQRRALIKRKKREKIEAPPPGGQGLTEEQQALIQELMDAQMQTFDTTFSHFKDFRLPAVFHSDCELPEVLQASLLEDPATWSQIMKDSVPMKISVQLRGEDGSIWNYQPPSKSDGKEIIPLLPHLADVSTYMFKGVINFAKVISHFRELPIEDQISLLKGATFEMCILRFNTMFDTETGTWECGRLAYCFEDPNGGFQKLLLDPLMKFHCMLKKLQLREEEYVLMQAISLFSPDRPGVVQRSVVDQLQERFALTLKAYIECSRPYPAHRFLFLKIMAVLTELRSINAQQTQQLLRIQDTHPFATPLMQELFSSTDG

Compound	max activation	Potency
Oc1cccc[c]1[Hg][Cl]	-19.4%	
Cc1ccccc1-n1c(C)nc2ccccc2c1=O	9.97%	
C[C@H]1CC[C@]2(NC1)O[C@H]1C[C@H]3[C@@H]4CC[C@H]5C[C@@H](O[C@@H]6O[C@H](CO)[C@H](O[C@@H]7O[C@H](CO)[C@@H](O)[C@H](O[C@@H]8OC[C@@H](O)[C@H](O)[C@H]8O)[C@H]7O[C@@H]7O[C@H](CO)[C@@H](O)[C@H](O)[C@H]7O)[C@H](O)[C@H]6O)CC[C@]5(C)[C@H]4CC[C@]3(C)[C@H]1[C@@H]2C	-24.3%	
C[C@H]1CC[C@]2(NC1)O[C@H]1C[C@H]3[C@@H]4CC[C@H]5C[C@@H](O)CC[C@]5(C)[C@H]4CC[C@]3(C)[C@H]1[C@@H]2C	11.8%	
CN=C1CN(O)C(c2ccccc2)=c2cc(Cl)ccc2=N1	-1.86% and 4.26%	
C[C@@H](Cc1ccccc1)N(C)C	-2.61%	
C[C@@H]([C@H](O)c1ccccc1)N(C)C	-2.62%	
Cc1nnc2n1-c1ccc(Cl)cc1C(c1ccccc1)=NC2	-0.769%	
O=C1Nc2ccc(Cl)cc2C(c2ccccc2Cl)=NC1O (stereo not given)	-2.09%	
CC(Cc1ccccc1)NC=O (stereo not given)	0.0916%	
CCCC(=O)OC(C(Cl)(Cl)Cl)P(=O)(OC)OC (stereo not given)	0.574%	
CCCC(C)(COC(N)=O)COC(=O)NC1CC1 (stereo not given)	-2.91%	
O[C@H]1[C@H]2[C@H](O)CCCN2C[C@H]1O	-2.82%	
CC(=O)OO	-0.773%	
CC[C@H]1[C@@H]2C[C@H]3[C@@H]4N(C)c5ccccc5[C@]45C[C@@H](C2[C@H]5O)N3[C@@H]1O (stereo not given in full)	0.0648%	
NCC(O)c1cccc(O)c1 (stereo not given)	-2.06%	
CN1[C@H]2CC[C@@H]1[C@@H](C(=O)O)[C@@H](OC(=O)c1ccccc1)C2	-2.75%	
NC1=NC(=O)N2CC12 (stereo not given)	-1.23%	
Cc1cccc(C(C)c2cnc[nH]2)c1C (stereo not given)	-0.62%	
C[C@]12C[C@H]3S[C@H]3C[C@@H]1CC[C@@H]1[C@@H]2CC[C@]2(C)[C@@H](O)CC[C@@H]12	11.2%	

Compound	max activation	Potency
OC(c1ccccc1)(c1ccccc1)C1CN2CCC1CC2 (stereo not given)	17.5%	
CC1(C)[C@H](C=C(Cl)Cl)[C@H]1C(=O)OCc1c(F)c(F)cc(F)c1F	4.71%	
O=C(OCCN1CCCCC1)C(O)(c1ccccc1)c1ccccc1	-1.73%	
C[C@]12CC[C@H]3[C@@H](CCC4=C(Cl)C(=O)CC[C@@]43C)[C@@H]1CC[C@@H]2O	-0.226%	
CCCCCCC(=O)O[C@H]1CC[C@H]2[C@@H]3CC[C@H]4CC(=O)C=C(C)[C@]4(C)[C@H]3CC[C@]12C	-2.7%	
O=C(CS(=O)C(c1ccccc1)c1ccccc1)NO (stereo not given)	-2.68%	
CCC1C(C)=NN=C(c2ccc(OC)c(OC)c2)c2cc(OC)c(OC)cc21 (stereo not given)	-0.64%	
CCCN1CCC[C@H](c2cccc(O)c2)C1	-2.62%	
O=C(C[C@@H]1NCCC[C@H]1O)Cn1cnc2cc(Br)c(Cl)cc2c1=O	5.28%	
CCON=O	-2.18%	
CN[C@H]1C[C@@H](N)[C@H](O)[C@@H](O[C@@H]2O[C@H](CO)[C@H](O)[C@@H]3OC4(O[C@H]23)O[C@H](C(N)CO)[C@H](O)[C@H](O)[C@H]4O)[C@@H]1O (stereo not given in full)	-3.01%	
Clc1ccc2c(c1)C(c1ccccc1)=NCc1nncn1-2	-10.5%	
c1cc2c(c(NC3=NCCN3)c1)CCCC2	-5.45%	
C/C(=C\c1csc(C)n1)[C@@H]1C[C@@H]2O[C@]2(C)CCC[C@H](C)[C@H](O)[C@@H](C)C(=O)C(C)(C)[C@@H](O)CC(=O)O1		10 µM (active)
CC(=O)O[C@H]1C[C@H](O[C@H]2[C@@H](O)C[C@H](O[C@H]3[C@@H](O)C[C@H](O[C@H]4CC[C@@]5(C)[C@H](CC[C@@H]6[C@@H]5C[C@@H](O)[C@]5(C)[C@@H](C7=CC(=O)OC7)CC[C@]65O)C4)O[C@@H]3C)O[C@@H]2C)O[C@H](C)[C@H]1O[C@@H]1O[C@H](CO)[C@@H](O)[C@H](O)[C@H]1O	4.17%	
C[C@@H](CO)NC(=O)[C@@H]1C=C2c3cccc4[nH]cc(c34)C[C@H]2N(C)C1	-0.825%	
C=CCN1CC[C@]23c4c5ccc(O)c4O[C@H]2[C@@H](O)C=C[C@H]3[C@H]1C5	-1.77%	
CCOc1ccc2c3c1O[C@H]1[C@@H](O)C=C[C@H]4[C@@H](C2)N(C)CC[C@@]341	-1.03%	
COc1ccc2c3c1O[C@H]1[C@@H](O)C=C[C@H]4[C@@H](C2)NCC[C@@]341	-0.689%	
C=CCN(C1=NCCN1)c1c(Cl)cccc1Cl	-3.97%	
